# Values without a mark were called inactive. Results filed as inconclusive are left out. Where a call stands in place of a potency, no number is given. Calls of active or inactive are those of the source. Unless noted, the call rests on the fitted dose curve; in most records, active means well fitted curve in the direction sought with a large enough effect in the repeat runs; inconclusive means weak or mixed curves; inactive means no such curve, though single readings can be large; an effect the other way counts as inactive or inconclusive.
# What was measured:
# [1] = qHTS assay for small molecules that induce genotoxicity in human embryonic kidney cells expressing luciferase-tagged ATAD5 (AID 651632); further: nearly all actives have a fitted effect of over 15% in size; further: potency means the concentration at half of the fitted maximal effect
# Summary of the method: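 Genotoxicity read-out via ATAD5-luciferase: HEK293T cells, 16 hr compound incubation at 37C, Amplite detection.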
# [2] = qHTS assay for small molecule agonists of the p53 signaling pathway - cell viability (AID 651633; calls by dose curve; further: nearly all actives have a fitted effect of over 30% in size; further: potency means the concentration at half of the fitted maximal effect)
# Summary of the method: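 Viability counter-read: CellTiter-Glo luminescence (30 min, room temperature) in the same p53RE-bla plates. These plates had been exposed to compounds for 16 h at 37 C.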
# [3] = qHTS assay for small molecule disruptors of the mitochondrial membrane potential - cell viability (AID 720634; calls by dose curve;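 further: human HepG2 liver cancer cells; series mostly up to about 83 µM; nearly all actives have a fitted effect of over 20% in size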)
# Summary of the method: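 Human hepatoma HepG2 cells were treated for 1 hr with test chemicals, then given m-MPI dye and CellTiter-Glo. Cell viability reflects luminescence proportional to cellular ATP.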
# [4] = qHTS assay to test for compound auto fluorescence at 590 nm (red) in HepG2 cells (AID 720674)
# Summary of the method: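 Red autofluorescence (Ex/Em 540/590 nm, Rose Bengal sodium equivalents) was measured in HepG2 cells, 2,000 per well in MEM plus 10% FBS, plated overnight at 37 C. Readings were taken 1 hr after adding 23 nL compound or DMSO, at 37 C and 5% CO2.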
# [5] = qHTS assay to test for compound auto fluorescence at 535 nm (green) in HepG2 cells (AID 720675)
# [6] = qHTS assay to test for compound auto fluorescence at 460 nm (blue) in HEK293 cells (AID 720678)
# Summary of the method: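 HEK293 cells (2,000 per well, medium with 10% dialyzed FBS) attached for 4-5 hr at 37C, then received compound and stood overnight at 37C, 5% CO2. Blue fluorescence was read at Ex/Em 405/460 nm and expressed relative to triamterene.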
# [7] = qHTS assay to test for compound auto fluorescence at 590 nm (red) in HEK293 cells (AID 720679)
# Summary of the method: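 HEK293 cells (2,000/well, medium with 10% dialyzed FBS) attached for 4-5 hr at 37C, received 23 nL compound and were incubated overnight at 37C, 5% CO2. Red fluorescence was then read at 540/590nm Ex/Em, referenced to Rose Bengal sodium.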
# [8] = qHTS assay to test for compound auto fluorescence at 460 nm (blue) in HEK293 cell free culture (AID 720681)
# Summary of the method: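 Blue fluorescence (Ex 405/Em 460 nm, triamterene-equivalent) was read immediately after pin transfer of compound or DMSO into medium (DMEM, 10% FBS) without cells.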
# [9] = qHTS assay to test for compound auto fluorescence at 535 nm (green) in HEK293 cell free culture (AID 720682)
# Summary of the method: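 Green-label autofluorescence (485 nm excitation, 535 nm emission) measured on compound added to cell-free culture medium (DMEM, 10% FBS). Output is expressed relative to fluorescein.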
# [10] = qHTS assay to test for compound auto fluorescence at 590 nm (red) in HEK293 cell free culture (AID 720683)
# Summary of the method: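 Red-channel autofluorescence of compounds in culture medium (DMEM, 10% FBS), no cells, measured at 540/590 nm. Rose Bengal sodium is the reference fluorophore for equivalence.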
# [11] = qHTS assay to test for compound auto fluorescence at 590 nm (red) in HepG2 cell free culture (AID 720684)
# Summary of the method: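 Steps: dispense MEM/10% FBS medium, no cells; pin compound or DMSO vehicle; read red channel, Ex/Em 540/590 nm. Output given as Rose Bengal sodium equivalents.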
# [12] = qHTS assay to test for compound auto fluorescence at 460 nm (blue) in HepG2 cell free culture (AID 720685)
# Summary of the method: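 Compound (23 nL) or DMSO pinned into cell-free MEM with 10% FBS; blue fluorescence read at 405/460 nm excitation/emission, expressed as auto-fluorescence equivalency to triamterene.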
# [13] = qHTS assay to test for compound auto fluorescence at 535 nm (green) in HepG2 cell free culture (AID 720686)
# [14] = qHTS assay to test for compound auto fluorescence at 460 nm (blue) in HepG2 cells (AID 720687)
# Summary of the method: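 Blue-channel autofluorescence (Ex/Em 405/460 nm, triamterene-equivalent) was measured after 1 hr compound exposure at 37 C, 5% CO2. Cells were HepG2, plated overnight at 37 C in MEM plus 10% FBS.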
# [15] = biological target: Glucocorticoid receptor (Homo sapiens) (UniProt P04150); experiment: qHTS assay to identify small molecule agonists of the glucocorticoid receptor (GR) signaling pathway (AID 720691; active means well fitted activation curve with a large enough effect in the signal ratio in the repeat runs, not every such curve was filed as active; the % refers to the signal ratio; further: potency means the concentration at half of the fitted maximal effect)
# Summary of the method: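 Beta-lactamase reporter activity, read as fluorescence intensity, was measured in GR-bla HeLa cells exposed to compounds for 18 h at 37 C and then loaded with LiveBLAzer B/G FRET substrate for 2 h at room temperature.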
# [16] = biological target: Glucocorticoid receptor (Homo sapiens) (UniProt P04150); experiment: qHTS assay to identify small molecule antagonists of the glucocorticoid receptor (GR) signaling pathway (AID 720692; active means well fitted inhibition curve with a large enough effect in the signal ratio in the repeat runs, not every such curve was filed as active; the % refers to the signal ratio)
# Summary of the method: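 Fluorescence from cleaved LiveBLAzer B/G FRET substrate reports GRE-driven beta-lactamase in HeLa cells; compounds are tested against 5 nM dexamethasone (final) over 18 h at 37 C, substrate incubation 2 h at room temperature.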
# [17] = qHTS assay for small molecules that induce genotoxicity in human embryonic kidney cells expressing luciferase-tagged ATAD5 - cell viability (AID 651634; calls by dose curve; further: nearly all actives have a fitted effect of over 25% in size)
# Summary of the method: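 Live-cell protease activity (CellTiter-Fluor, fluorescence) indicates viability. HEK293T cells with luciferase-tagged ATAD5; 15.5 hr compound treatment at 37C.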
# [18] = qHTS assay for small molecule disruptors of the mitochondrial membrane potential (AID 720635); further: potency means the concentration at half of the fitted maximal effect
# Summary of the method: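 Mitochondrial membrane potential tracked with Mito-MPS dye, red aggregates (ex 540/em 590 nm) against green monomers (ex 490/em 535 nm). Compound treatment 1 hr at 37C, dye 30 min in HepG2.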
# [19] = qHTS assay to test for compound auto fluorescence at 535 nm (green) in HEK293 cells (AID 720680)
# Glucocorticoid receptor (Homo sapiens), sequence (P04150 whole entry, looked up): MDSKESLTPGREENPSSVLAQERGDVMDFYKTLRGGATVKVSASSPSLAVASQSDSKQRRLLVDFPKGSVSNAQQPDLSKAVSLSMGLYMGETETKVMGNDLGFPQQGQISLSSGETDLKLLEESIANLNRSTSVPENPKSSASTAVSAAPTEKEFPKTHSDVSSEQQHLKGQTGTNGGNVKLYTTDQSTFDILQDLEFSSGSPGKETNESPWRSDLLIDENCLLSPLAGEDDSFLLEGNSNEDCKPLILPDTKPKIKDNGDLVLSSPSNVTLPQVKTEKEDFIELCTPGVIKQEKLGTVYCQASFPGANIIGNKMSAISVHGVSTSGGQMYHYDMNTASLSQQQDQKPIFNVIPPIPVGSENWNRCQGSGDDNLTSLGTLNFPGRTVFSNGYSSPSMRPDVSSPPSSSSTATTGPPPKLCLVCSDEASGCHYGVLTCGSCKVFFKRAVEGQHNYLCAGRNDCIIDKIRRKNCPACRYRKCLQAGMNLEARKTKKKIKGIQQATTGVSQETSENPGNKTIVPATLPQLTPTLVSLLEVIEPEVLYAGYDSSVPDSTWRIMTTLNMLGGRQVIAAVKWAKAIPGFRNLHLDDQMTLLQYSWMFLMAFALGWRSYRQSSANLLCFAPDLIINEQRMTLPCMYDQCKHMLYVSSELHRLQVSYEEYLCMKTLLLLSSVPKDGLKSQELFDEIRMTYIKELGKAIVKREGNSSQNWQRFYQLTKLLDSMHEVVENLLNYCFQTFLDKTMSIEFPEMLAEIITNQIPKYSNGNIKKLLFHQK
smiles,measurement,setting,value
C=CC(C)(C)CC(=O)OC,Potency,[1],inactive
same,Potency,[2],inactive
same,Potency,[3],inactive
same,outcome,[4],inactive
same,outcome,[5],inactive
same,Potency,[6],inactive
same,outcome,[7],inactive
same,Potency,[8],inactive
same,outcome,[9],inactive
same,outcome,[10],inactive
same,outcome,[11],inactive
same,Potency,[12],inactive
same,outcome,[13],inactive
same,Potency,[14],inactive
same,Potency,[15],inactive
same,Potency,[16],inactive
CC1C2CC(CC2C2CCCC(O)C2)C1(C)C (stereo unspecified),Potency,[1],inactive
same,Potency,[17],inactive
same,Potency,[18],27.3 µM (active)
same,outcome,[4],inactive
same,outcome,[5],inactive
same,Potency,[6],inactive
same,outcome,[7],inactive
same,outcome,[19],inactive
same,Potency,[8],inactive
same,outcome,[9],inactive
same,outcome,[10],inactive
same,outcome,[11],inactive
same,Potency,[12],inactive
same,outcome,[13],inactive
CN(C)CCOC1=Cc2ccccc2Sc2ccc(Cl)cc21,Potency,[1],inactive
same,Potency,[17],inactive
same,Potency,[3],inactive
same,outcome,[4],inactive
same,outcome,[5],inactive
same,Potency,[6],inactive
same,outcome,[19],inactive
same,Potency,[8],inactive
same,outcome,[9],inactive
same,outcome,[10],inactive
same,outcome,[11],inactive
same,Potency,[12],inactive
same,outcome,[13],inactive
same,Potency,[14],inactive
same,Potency,[15],inactive
CC(C)(O)c1ccccc1CC[C@@H](SCC1(CC(=O)O)CC1)c1cccc(/C=C/c2ccc3ccc(Cl)cc3n2)c1,Potency,[2],13.3 µM (active)
same,Potency,[17],inactive
same,Potency,[3],inactive
same,outcome,[4],inactive
same,outcome,[5],inactive
same,Potency,[6],inactive
same,outcome,[7],inactive
same,outcome,[19],inactive
same,Potency,[8],inactive
same,outcome,[9],inactive
same,outcome,[10],inactive
same,outcome,[11],inactive
same,Potency,[12],inactive
same,outcome,[13],inactive
same,Potency,[14],inactive
O=C(CCCN1CCN(c2ccc(F)cc2)CC1)NC1c2ccccc2CSc2ccccc21 (stereo unspecified),Potency,[1],inactive
same,Potency,[3],inactive
same,outcome,[4],inactive
same,outcome,[5],inactive
same,Potency,[6],inactive
same,outcome,[7],inactive
same,outcome,[19],inactive
same,Potency,[8],inactive
same,outcome,[9],inactive
same,outcome,[10],inactive
same,outcome,[11],inactive
same,Potency,[12],inactive
same,Potency,[14],inactive
same,Potency,[15],inactive
same,Potency,[16],inactive
COC(=O)[C@@H]1CC2=CC(=O)CC[C@]2(C)[C@@]23O[C@@H]2C[C@@]2(C)[C@@H](CC[C@@]24CCC(=O)O4)[C@H]13,Potency,[1],inactive
same,Potency,[17],inactive
same,outcome,[4],inactive
same,outcome,[5],inactive
same,Potency,[6],inactive
same,outcome,[7],inactive
same,Potency,[8],inactive
same,outcome,[9],inactive
same,outcome,[10],inactive
same,outcome,[11],inactive
same,Potency,[12],inactive
same,outcome,[13],inactive
same,Potency,[14],inactive
NC(=O)N(O)[C@@H]1COc2cc(OCc3ccccc3)ccc21,Potency,[1],1.54 µM (active)
same,outcome,[4],inactive
same,outcome,[5],inactive
same,Potency,[6],inactive
same,outcome,[7],inactive
same,outcome,[19],inactive
same,Potency,[8],inactive
same,outcome,[9],inactive
same,outcome,[10],inactive
same,outcome,[11],inactive
same,Potency,[12],inactive
same,outcome,[13],inactive
same,Potency,[14],inactive
same,Potency,[15],inactive
same,Potency,[16],inactive
CCCCCCCCCCCCCCC[C@H](O)[C@@H](N)CO,Potency,[1],inactive
same,Potency,[17],inactive
same,Potency,[3],inactive
same,outcome,[4],inactive
same,outcome,[5],inactive
same,Potency,[6],inactive
same,outcome,[19],inactive
same,Potency,[8],inactive
same,outcome,[9],inactive
same,outcome,[10],inactive
same,outcome,[11],inactive
same,Potency,[12],inactive
same,outcome,[13],inactive
same,Potency,[14],inactive
same,Potency,[15],inactive
O=C(N/N=C/c1ccc([N+](=O)[O-])o1)c1ccc(O)cc1,Potency,[1],inactive
same,Potency,[2],inactive
same,"fluorescence, relative to Rose Bengal",[4],-0.334% [at 18.6 µM]
same,"fluorescence, % of fluorescein control",[5],-0.0853% [at 18.6 µM]
same,"fluorescence, % of triamterene",[6],0.159% [at 18.6 µM]
same,"fluorescence, % of fluorescent control",[7],0.101% [at 18.6 µM]
same,"fluorescence, % of fluorescein",[19],0.0272% [at 18.6 µM]
same,"fluorescence, % of fluorescent control",[8],-0.307% [at 18.6 µM]
same,activity change,[9],0.0091% [at 18.6 µM]
same,"fluorescence, % of fluorescent control",[10],-0.537% [at 18.6 µM]
same,"fluorescence, % of Rose Bengal",[11],-0.154% [at 18.6 µM]
same,"fluorescence, % of fluorescent control",[12],-0.18% [at 18.6 µM]
same,"fluorescence, % of fluorescein control",[13],-0.0078% [at 18.6 µM]
same,"fluorescence, % of fluorescent control",[14],-0.0309% [at 18.6 µM]
same,Potency,[15],inactive
same,Potency,[16],inactive
CCCCCCOC(=O)CCCCCCCC(=O)OCCCCCC,Potency,[1],inactive
same,Potency,[17],inactive
same,Potency,[3],inactive
same,outcome,[4],inactive
same,outcome,[5],inactive
same,Potency,[6],inactive
same,outcome,[7],inactive
same,outcome,[19],inactive
same,Potency,[8],inactive
same,outcome,[9],inactive
same,outcome,[10],inactive
same,outcome,[11],inactive
same,Potency,[12],inactive
same,outcome,[13],inactive
same,Potency,[14],inactive
same,Potency,[15],inactive
same,Potency,[16],inactive
NC(=O)Cn1c(=O)cc(CCN2CCN(c3nccc4sccc34)CC2)c2ccc(F)cc21,Potency,[1],inactive
same,Potency,[2],inactive
same,Potency,[3],inactive
same,outcome,[5],inactive
same,Potency,[6],inactive
same,outcome,[7],inactive
same,outcome,[19],inactive
same,Potency,[8],inactive
same,outcome,[9],inactive
same,outcome,[10],inactive
same,outcome,[11],inactive
same,Potency,[12],inactive
same,Potency,[14],inactive
same,Potency,[15],inactive
same,Potency,[16],inactive
CC(=O)OCC(=O)[C@@]12OC(C)(C)O[C@@H]1C[C@H]1[C@@H]3C[C@H](F)C4=CC(=O)C=C[C@]4(C)[C@@]3(F)[C@@H](O)C[C@@]12C,Potency,[2],inactive
same,Potency,[17],inactive
same,"fluorescence, relative to Rose Bengal",[4],0.821% [at 18.6 µM]
same,"fluorescence, % of fluorescein control",[5],-0.0438% [at 18.6 µM]
same,"fluorescence, % of triamterene",[6],-0.188% [at 18.6 µM]
same,"fluorescence, % of fluorescent control",[7],0.156% [at 18.6 µM]
same,"fluorescence, % of fluorescein",[19],-0.0611% [at 18.6 µM]
same,"fluorescence, % of fluorescent control",[8],-0.0905% [at 18.6 µM]
same,activity change,[9],-0.0593% [at 18.6 µM]
same,"fluorescence, % of fluorescent control",[10],0.389% [at 18.6 µM]
same,"fluorescence, % of Rose Bengal",[11],-0.181% [at 18.6 µM]
same,"fluorescence, % of fluorescent control",[12],-0.0666% [at 18.6 µM]
same,"fluorescence, % of fluorescein control",[13],-0.0467% [at 18.6 µM]
same,"fluorescence, % of fluorescent control",[14],0.231% [at 18.6 µM]
same,Potency,[15],0.0064 µM (active)
